# Test results taken from the antibiotic and cytotoxicity screens of Wong et al. (2023).
# Hit rate of the full screen: of about 39,000 compounds, about 1,500 (3.8%) were called active. Only a selection was taken, and actives are over-represented in it overall.
# Test system: HSkMC (human skeletal muscle cells)
# Test: cytotoxicity call (relative viability < 0.9)
# Settings: 10 µM
row,Compound,cytotoxicity call
1,Cc1noc(C)c1NC(=O)N(C)C[C@@H]1OCCCC[C@H](C)Oc2ccc(NS(=O)(=O)c3ccc(Cl)cc3)cc2C(=O)N([C@H](C)CO)C[C@@H]1C,inactive
2,C[C@H](CO)N1C[C@H](C)[C@H](CN(C)Cc2ccc(C(F)(F)F)cc2)Oc2ccc(NC(=O)Nc3ccccc3)cc2C1=O,inactive
3,C[C@@H]1CN([C@H](C)CO)C(=O)c2cc(C#CC3(O)CCCC3)cnc2O[C@@H]1CN(C)C(=O)C1CCCCC1,inactive
4,C[C@H](CO)N1C[C@H](C)[C@H](CN(C)Cc2ccc(Cl)c(Cl)c2)Oc2ccc(NC(=O)Nc3ccc(C(F)(F)F)cc3)cc2CC1=O,active
5,C[C@@H]1CCCCO[C@H](CN(C)CC2CCCCC2)[C@H](C)CN([C@H](C)CO)C(=O)c2cc(NC(=O)Nc3ccc(F)cc3)ccc2O1,active
6,C[C@@H]1CCCCO[C@H](CN(C)C(=O)Nc2cccc3ccccc23)[C@H](C)CN([C@H](C)CO)C(=O)c2cc(NS(C)(=O)=O)ccc2O1,inactive
7,C[C@H]1CCCCO[C@H](CN(C)S(=O)(=O)c2ccccc2)[C@@H](C)CN([C@@H](C)CO)C(=O)c2cc(NS(=O)(=O)c3cn(C)cn3)ccc2O1,inactive
8,C[C@H]1CN([C@@H](C)CO)C(=O)c2cccc(NC(=O)Nc3ccc(C(F)(F)F)cc3)c2O[C@@H]1CN(C)Cc1ccc(Oc2ccccc2)cc1,inactive
9,C[C@@H]1CCCCO[C@H](CN(C)CC2CC2)[C@@H](C)CN([C@H](C)CO)C(=O)c2cc(NC(=O)CCC(F)(F)F)ccc2O1,inactive
10,CN(C)C(=O)c1cccc(-c2cccc(-c3nc(C(=O)NC4CCCCC4)cc4c3[C@H](CCO)N([S@@](=O)C(C)(C)C)C4)c2)c1,inactive
11,C[C@@H]1CN([C@@H](C)CO)S(=O)(=O)c2ccc(C#CC3CCCC3)cc2O[C@H]1CN(C)C(=O)Cc1ccncc1,inactive
12,CC(/C=C/C(=O)NO)=C\c1cccc(OC[C@@H]2[C@H]3C[C@H]4c5[nH]c6ccccc6c5CCN4C[C@@H]3CC[C@@H]2O)c1,inactive
13,NC(=O)c1ncn([C@@H]2O[C@H](CO)[C@@H](O)[C@H]2O)n1,inactive
14,CCCC#Cc1cnc2c(c1)C(=O)N([C@H](C)CO)C[C@H](C)[C@H](CN(C)C(=O)c1ccc3c(c1)OCO3)O2,inactive
15,O=C1O[C@@H](c2ccccc2)[C@@H](c2ccccc2)N2[C@@H](c3ccc(OCCO)cc3)[C@]3(C(=O)Nc4ccc(C#CC5=CCCCC5)cc43)[C@@H](C(=O)NC[C@H](O)c3ccccc3)[C@H]12,inactive
16,C[C@@H]1CN([C@H](C)CO)C(=O)Cc2cc(NC(=O)C3CCCCC3)ccc2O[C@H]1CN(C)C(=O)Nc1ccc(C(F)(F)F)cc1,inactive
17,C[C@H]1CN([C@@H](C)CO)C(=O)c2cc(NC(=O)Nc3ccc(C(F)(F)F)cc3)ccc2O[C@H]1CN(C)Cc1ccc(Cl)c(Cl)c1,active
18,C[C@H]1CN([C@@H](C)CO)C(=O)Cc2cc(NC(=O)C3CCCCC3)ccc2O[C@H]1CN(C)C(=O)Nc1ccc(C(F)(F)F)cc1,inactive
19,C[C@@H]1CCCCO[C@@H](CN(C)S(=O)(=O)c2cccs2)[C@H](C)CN([C@H](C)CO)C(=O)c2cc(NC(=O)Nc3cccc4ccccc34)ccc2O1,inactive
20,O=[N+]([O-])c1ccc(NCCNCCO)cc1,inactive

row,Compound,cytotoxicity call
1,C[C@H](CO)N1C[C@H](C)[C@@H](CN(C)C(=O)Nc2ccc3c(c2)OCO3)Oc2ccc(NC(=O)CCN3CCOCC3)cc2C1=O,inactive
2,C[C@@H]1CCCCO[C@@H](CN(C)Cc2ccc(Cl)c(Cl)c2)[C@@H](C)CN([C@@H](C)CO)C(=O)c2cc(NS(=O)(=O)c3ccccc3)ccc2O1,active
3,CC(C)NC(=O)Nc1ccc2c(c1)C(=O)N([C@H](C)CO)C[C@H](C)[C@@H](CN(C)S(C)(=O)=O)OCCCC[C@@H](C)O2,inactive
4,COc1ccc(S(=O)(=O)Nc2ccc3c(c2)C(=O)N([C@@H](C)CO)C[C@H](C)[C@@H](CN(C)Cc2ccc(Cl)c(Cl)c2)OCCCC[C@H](C)O3)cc1,inactive
5,C[C@@H]1CN([C@@H](C)CO)C(=O)c2cc(NS(=O)(=O)c3ccccc3)ccc2O[C@H]1CN(C)Cc1ccc(-c2ccccc2)cc1,inactive
6,CCC(=C(c1ccccc1)c1ccc(OCCN(C)C)cc1)c1ccccc1.O=C(O)CC(O)(CC(=O)O)C(=O)O,inactive
7,C[C@@H]1CN([C@@H](C)CO)C(=O)c2cc(NC(=O)Nc3ccccc3)ccc2O[C@@H]1CN(C)Cc1ccc(Oc2ccccc2)cc1,active
8,Cc1noc(C)c1S(=O)(=O)Nc1ccc2c(c1)C(=O)N([C@H](C)CO)C[C@@H](C)[C@H](CN(C)S(=O)(=O)c1cn(C)cn1)O2,inactive
9,Cc1noc(C)c1NC(=O)N(C)C[C@@H]1Oc2ccc(NC(=O)Cn3cnnn3)cc2CC(=O)N([C@@H](C)CO)C[C@@H]1C,inactive
10,COc1ccc2c3c([nH]c2c1)[C@@H](CO)N(CC1CCOCC1)C[C@]13CCN(CC1)C(=O)C1CCOCC1,inactive
11,C[C@@H]1CN([C@@H](C)CO)C(=O)Cc2cc(NC(=O)Nc3ccc4c(c3)OCO4)ccc2O[C@@H]1CN(C)Cc1ccc(Cl)c(Cl)c1,inactive
12,O=C(NCc1ccccc1)[C@@]1(CCS(=O)(=O)c2ccccc2)COC(c2ccc(OCCCO)cc2)=N1,inactive
13,C[C@@H]1CN([C@@H](C)CO)C(=O)c2cc(NC(=O)c3ccccc3)ccc2O[C@@H](C)CCCCO[C@H]1CN(C)C(=O)c1ccccc1,inactive
14,C[C@@H]1CN([C@H](C)CO)C(=O)Cc2cc(NS(=O)(=O)c3cccs3)ccc2O[C@@H]1CN(C)Cc1ccc(Cl)c(Cl)c1,active
15,CCC1OC(=O)C(C)C(=O)C(C)C(OC2OC(C)CC(N(C)C)C2O)C(C)(OC)CC(C)C(=O)C(C)C2N(CCCCn3cnc(-c4cccnc4)c3)C(=O)OC12C (stereo not drawn),inactive
16,C[C@@H]1CN([C@H](C)CO)C(=O)c2cc(NC(=O)Nc3cccc4ccccc34)ccc2O[C@@H](C)CCCCO[C@@H]1CN(C)C(=O)C1CCCCC1,inactive
17,C[C@H]1CN([C@@H](C)CO)C(=O)c2cccc(NS(=O)(=O)c3cn(C)cn3)c2O[C@@H]1CN(C)C(=O)NC1CCCCC1,inactive
18,COc1ccc(S(=O)(=O)N(C)C[C@@H]2Oc3ccc(NC(=O)Nc4cccc5ccccc45)cc3C(=O)N([C@@H](C)CO)C[C@H]2C)cc1,active
19,COc1ccc(NC(=O)Nc2ccc3c(c2)CC(=O)N([C@@H](C)CO)C[C@H](C)[C@@H](CN(C)C(=O)Nc2ccc(C(F)(F)F)cc2)O3)cc1,inactive
